PubChem BioAssay (Tox21)
Records with an inconclusive call do not appear. Calls of active or inactive are those of the source. Unless noted, calls come from the whole dose curve; as a rule, active = well fitted curve in the direction sought with a large enough effect in the repeat runs; inconclusive = weak or mixed curves; inactive = no such curve, though single readings can be large; an effect the other way counts as inactive or inconclusive.

How the values were obtained:
[1] = qHTS assay to identify small molecule antagonists of the sonic hedgehog signaling (Shh) pathway (AID 1259369; calls by dose curve; note: nearly all actives have a fitted effect of over 45% in size)
Procedure, shortened: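 3T3Gli1-Luc, conditioned-medium-stimulated, 24hr cpd, 37C/5% CO2; Gli1-driven firefly Luc luminescence after 30min RT with luciferase reagent. Cells plated 4hr before cpd.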

[2] = qHTS assay to identify small molecule agonists of the androgen receptor (AR) signaling pathway in the presence of an antagonist - cell viability counter screen (AID 1259379);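 note: MDA-kb2 human breast cancer cells carrying an MMTV luciferase reporter; series mostly up to about 92 µM; nearly all actives have a fitted effect of over 25% in size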
Procedure, shortened: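 Cells: MDA-kb2 (MMTV-luc, AR and GR elements), 3,000/well, 5 hr settle. Added: nilutamide 3.0uM final, then compounds (15 conc.). Incubation: 16 hr, 37C, no CO2. Read-out: CellTiter-Fluor, 1 hr, fluorescence.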

[3] = qHTS assay to identify small molecule antagonists of the estrogen receptor beta (ER-beta) signaling pathway - cell viability counter screen (AID 1259382);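 note: HEK293T cells carrying ER-beta-UAS-bla reporter stimulated with estradiol; series mostly up to about 92 µM; nearly all actives have a fitted effect of over 55% in size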
Procedure, shortened: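 Cells: ER-beta-UAS-bla HEK293T, 2,000/well, 2% CS-FBS, 6 hr settle. Cpd + E2 (1nM final), 16 hr, 37C/5% CO2. Bla FRET substrate 2 hr RT, then CellTiter-Glo 30 min RT, luminescence.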

[4] = target: Estrogen receptor (Homo sapiens) (UniProt P03372); assay: qHTS assay to identify small molecule agonists of the estrogen receptor alpha (ER-alpha) signaling pathway in the presence of an antagonist (AID 1259383; calls by dose curve; note: top concentration of the series differs between compounds; nearly all actives have a fitted effect of over 15% in size)
Procedure, shortened: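 VM7Luc4E2, endog. ER-alpha + 4×ERE-luc; charcoal-stripped FBS, phenol red-free, 5 d; 24hr plating; +10.0nM ICI-182,780 (final); cpds 15 conc, 22hr, 37C/5% CO2; ONE-Glo luminescence.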

[5] = qHTS assay to identify small molecule agonists or antagonists of the thyroid stimulating hormone receptor (TSHR) signaling pathway - wild type cell line counter screen (AID 1259384; calls by dose curve)
Procedure, shortened: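 Counter screen in untransfected Hek293: compounds (15-point titration, triplicate) plus phosphodiesterase inhibitor Ro20-1724 added after 18 h plating; 30 min RT. Intracellular cAMP via competitive d2/cryptate immunoassay, 1 h incubation.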

[6] = target: Thyrotropin receptor (Homo sapiens) (UniProt P16473); assay: qHTS assay to identify small molecule antagonists of the thyroid stimulating hormone receptor (TSHR) signaling pathway (AID 1259385; calls by dose curve; note: nearly all actives have a fitted effect of over 20% in size)
Procedure, shortened: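 Antagonist mode: compound-treated TSHR-expressing HEK293 cells were stimulated with 1.5 ng/mL TSH (final) in presence of Ro20-1724 for 30 min at RT. HTRF cAMP detection after 1 h; each compound tested at 15 concentrations, triplicate.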

[7] = qHTS assay to identify small molecule agonists of the estrogen receptor alpha (ER-alpha) signaling pathway in the presence of an antagonist - cell viability counter screen (AID 1259386);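 note: series mostly up to about 92 µM; cells exposed to compounds for 22 h at 37 °C before the viability read; nearly all actives have a fitted effect of over 30% in size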
Procedure, shortened: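 VM7Luc4E2, stripped-serum pre-culture 5 d; 24hr plating; +ICI-182,780 10.0nM final; cpds 15 conc, 22hr, 37C/5% CO2; CellTiter-Fluor added at 21hr, fluorescence 1hr later.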

[8] = target: Progesterone receptor (Homo sapiens) (UniProt P06401); assay: qHTS assay to identify small molecule agonists of the progesterone receptor (PR) signaling pathway (AID 1346784; calls by dose curve; note: nearly all actives have a fitted effect of over 30% in size)
Procedure, shortened: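 PR-UAS-bla HEK 293T cells (beta-lactamase reporter under UAS) in 2% charcoal-stripped FBS, dosed with 23 nL compound after 6 hr, incubated 16hr at 37C. LiveBLAzer B/G FRET substrate added, fluorescence read after 2 hours.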

[9] = target: Progesterone receptor (Homo sapiens) (UniProt P06401); assay: qHTS assay to identify small molecule antagonists of the progesterone receptor (PR) signaling pathway (AID 1346795; active = well fitted inhibition curve with a large enough effect in the signal ratio in the repeat runs, not every such curve was filed as active; the % refers to the signal ratio)
Procedure, shortened: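 PR-UAS-bla HEK293T cells with beta-lactamase reporter under UAS control, in 2% charcoal-stripped FBS, treated with compounds plus 1 nM promegestone (R5020, final) for 16 hr at 37C. Read-out: FRET beta-lactamase substrate fluorescence after 2 hr at room temperature.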

[10] = qHTS assay to identify small molecule antagonists of the progesterone receptor (PR) signaling pathway - cell viability counter screen (AID 1346798); note: series mostly up to about 92 µM; nearly all actives have a fitted effect of over 50% in size
Procedure, shortened: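 PR-UAS-bla HEK293T cells, 3,000/well in 2% charcoal-stripped FBS medium, dosed with compounds plus R5020 agonist and incubated 16 h at 37C. Viability then measured in the same wells by CellTiter-Glo luminescence after 30 min at RT.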

[11] = qHTS assay to identify small molecule antagonists of the TGF-beta/Smad signaling pathway - cell viability counter screen (AID 1346824); note: nearly all actives have a fitted effect of over 50% in size
Procedure, shortened: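 Cytotoxicity counter-screen run in the same wells as the beta-lactamase Smad reporter read: CellTiter-Glo luminescence after 30 min at room temperature. HEK 293T SBE-bla cells had 5 hr compound exposure at 37 C with TGF-beta1 (0.25 ng/mL stock).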

[12] = qHTS assay to identify small molecule agonists of the TGF-beta/Smad signaling pathway - cell viability counter screen (AID 1346829); note: top concentration of the series differs between compounds; nearly all actives have a fitted effect of over 45% in size
Procedure, shortened: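 Tox21 qHTS format: SBE-bla HEK 293T cells treated with DMSO-dissolved compounds for 5 hr; CellTiter-Glo luminescence after 30 min at room temperature.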

[13] = qHTS assay to identify small molecule agonists of the TGF-beta/Smad signaling pathway (AID 1346859; active = well fitted activation curve with a large enough effect in the signal ratio in the repeat runs, not every such curve was filed as active; the % refers to the signal ratio; note: series mostly up to about 77 µM)
Procedure, shortened: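 SBE-bla HEK293T cells plated overnight, then compound exposure for 5 h at 37 C. Beta-lactamase reporter read with LiveBLAzer B/G FRET substrate after 2 h at room temperature, fluorescence at 405 nm excitation, 460/530 nm emission.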

[14] = target: Thyrotropin-releasing hormone receptor (Homo sapiens) (UniProt P34981); assay: qHTS assay to identify small molecule antagonists of the thyrotropin-releasing hormone receptor (TRHR) signaling pathway (AID 1346877; active = well fitted inhibition curve with a large enough effect in the repeat runs, not every such curve was filed as active; note: series mostly up to about 51 µM)
Procedure, shortened: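 Intracellular calcium fluorescence, read kinetically every second over 3 min, reports TRH-evoked signalling in HEK293 cells carrying TRHR. Test compounds were added 5 min ahead of a 1 nM TRH challenge.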

[15] = target: Thyrotropin-releasing hormone receptor (Homo sapiens) (UniProt P34981); assay: qHTS assay to identify small molecule agonists of the thyrotropin-releasing hormone receptor (TRHR) signaling pathway (AID 1346891; calls by dose curve; note: series mostly up to about 58 µM)
Procedure, shortened: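 HEK293 cells expressing TRHR plated 18 h at 37 C/5% CO2, calcium dye-loaded 2 h at 37 C, then compound added (agonist mode); kinetic calcium fluorescence read 3 min at 1 s intervals; 15 concentrations in triplicate.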

[16] = qHTS assay to identify small molecule agonists of the estrogen receptor beta (ER-beta) signaling pathway - cell viability counter screen (AID 1259380); note: nearly all actives have a fitted effect of over 30% in size
Procedure, shortened: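 HEK293T ER-beta-UAS-bla; 2% CS-FBS; 6 hr pre-plate, 16 hr cpd at 37C/5% CO2; LiveBLAzer read first, then CellTiter-Glo 30 min RT, luminescence.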

[17] = qHTS assay to identify small molecule agonists of the progesterone receptor (PR) signaling pathway - cell viability counter screen (AID 1346799; calls by dose curve; note: nearly all actives have a fitted effect of over 45% in size)
Procedure, shortened: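 Counter screen in the PR-UAS-bla HEK293T wells (2% charcoal-stripped FBS, 16 h compound exposure at 37 C) after the bla read. CellTiter-Glo added, 30 min at room temperature, luminescence read as cell viability.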

[18] = target: Estrogen receptor beta (Homo sapiens) (UniProt Q92731); assay: qHTS assay to identify small molecule agonists of the estrogen receptor beta (ER-beta) signaling pathway (AID 1259377; active = well fitted activation curve with a large enough effect in the signal ratio in the repeat runs, not every such curve was filed as active; the % refers to the signal ratio)
Procedure, shortened: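 ER-beta-UAS-bla HEK293T cells in medium with 2% charcoal-stripped FBS were exposed to compounds for 16 h at 37C. Beta-lactamase reporter activity was read as fluorescence after 2 h with LiveBLAzer B/G FRET substrate at room temperature.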

[19] = target: Estrogen receptor beta (Homo sapiens) (UniProt Q92731); assay: qHTS assay to identify small molecule antagonists of the estrogen receptor beta (ER-beta) signaling pathway (AID 1259378; active = well fitted inhibition curve with a large enough effect in the signal ratio in the repeat runs, not every such curve was filed as active; the % refers to the signal ratio)
Procedure, shortened: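 Antagonist mode: compounds added to beta-lactamase reporter HEK293T ER-beta-UAS cells stimulated with E2 (1nM final), 16 hr at 37C. LiveBLAzer B/G FRET substrate, 2 hours room temperature, fluorescence read-out.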
% is set by controls: 0 for no effect and ±100 for the full control effect.

Chain of Progesterone receptor (Homo sapiens) (P06401 whole entry, looked up): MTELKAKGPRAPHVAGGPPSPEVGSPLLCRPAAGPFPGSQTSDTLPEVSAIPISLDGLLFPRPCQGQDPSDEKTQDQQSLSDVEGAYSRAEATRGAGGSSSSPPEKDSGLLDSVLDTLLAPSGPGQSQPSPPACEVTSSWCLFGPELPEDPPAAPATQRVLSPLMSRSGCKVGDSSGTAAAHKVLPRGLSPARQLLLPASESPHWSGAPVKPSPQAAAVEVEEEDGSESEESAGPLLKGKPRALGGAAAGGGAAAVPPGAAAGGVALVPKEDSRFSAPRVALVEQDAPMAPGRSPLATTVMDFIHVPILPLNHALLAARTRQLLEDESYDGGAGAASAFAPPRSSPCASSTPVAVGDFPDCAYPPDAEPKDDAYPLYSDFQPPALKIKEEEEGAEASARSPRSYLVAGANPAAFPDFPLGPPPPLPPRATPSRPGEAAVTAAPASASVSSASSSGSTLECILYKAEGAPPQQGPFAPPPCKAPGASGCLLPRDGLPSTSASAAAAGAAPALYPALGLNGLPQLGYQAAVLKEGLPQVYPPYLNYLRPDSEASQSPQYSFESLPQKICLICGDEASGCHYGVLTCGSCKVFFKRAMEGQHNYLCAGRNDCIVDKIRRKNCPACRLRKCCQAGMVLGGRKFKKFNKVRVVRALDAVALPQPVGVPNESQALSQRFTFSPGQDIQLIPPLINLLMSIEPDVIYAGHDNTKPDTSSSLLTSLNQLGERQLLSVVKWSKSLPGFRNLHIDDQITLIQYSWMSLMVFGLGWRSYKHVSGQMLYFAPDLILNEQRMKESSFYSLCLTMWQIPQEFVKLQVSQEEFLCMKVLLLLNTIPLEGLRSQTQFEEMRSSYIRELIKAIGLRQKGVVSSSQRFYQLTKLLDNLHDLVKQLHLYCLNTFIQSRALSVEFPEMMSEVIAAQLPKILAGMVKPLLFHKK
Chain of Estrogen receptor beta (Homo sapiens) (Q92731 whole entry, looked up): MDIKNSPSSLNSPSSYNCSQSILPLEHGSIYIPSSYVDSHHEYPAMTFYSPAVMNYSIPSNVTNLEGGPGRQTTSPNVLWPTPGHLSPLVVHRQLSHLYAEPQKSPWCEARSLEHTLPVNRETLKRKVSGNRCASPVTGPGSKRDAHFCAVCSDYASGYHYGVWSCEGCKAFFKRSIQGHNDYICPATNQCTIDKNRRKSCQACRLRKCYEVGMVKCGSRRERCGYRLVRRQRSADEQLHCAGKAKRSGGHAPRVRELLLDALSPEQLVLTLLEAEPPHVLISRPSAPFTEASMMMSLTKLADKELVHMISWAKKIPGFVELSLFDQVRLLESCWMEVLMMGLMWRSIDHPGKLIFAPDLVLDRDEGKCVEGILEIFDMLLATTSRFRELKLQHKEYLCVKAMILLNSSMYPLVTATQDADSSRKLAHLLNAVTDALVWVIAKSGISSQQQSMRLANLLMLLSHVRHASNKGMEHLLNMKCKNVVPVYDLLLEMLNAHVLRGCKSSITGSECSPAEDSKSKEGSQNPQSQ
Chain of Estrogen receptor (Homo sapiens) (P03372 whole entry, looked up): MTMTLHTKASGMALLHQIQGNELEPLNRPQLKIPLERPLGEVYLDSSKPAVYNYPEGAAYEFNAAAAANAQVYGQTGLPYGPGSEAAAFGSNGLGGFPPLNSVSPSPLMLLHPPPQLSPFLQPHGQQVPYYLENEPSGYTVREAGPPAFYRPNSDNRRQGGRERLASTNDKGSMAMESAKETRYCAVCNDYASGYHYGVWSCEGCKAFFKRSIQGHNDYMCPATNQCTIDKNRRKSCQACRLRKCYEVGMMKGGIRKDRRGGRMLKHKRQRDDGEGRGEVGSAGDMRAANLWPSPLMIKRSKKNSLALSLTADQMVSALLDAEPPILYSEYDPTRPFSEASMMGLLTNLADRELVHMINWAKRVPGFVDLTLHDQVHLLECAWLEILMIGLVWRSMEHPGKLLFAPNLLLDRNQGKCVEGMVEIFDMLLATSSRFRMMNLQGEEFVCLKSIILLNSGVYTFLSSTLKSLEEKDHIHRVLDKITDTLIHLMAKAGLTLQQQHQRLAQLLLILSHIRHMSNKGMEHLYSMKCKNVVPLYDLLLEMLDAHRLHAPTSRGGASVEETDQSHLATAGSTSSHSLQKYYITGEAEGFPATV
Chain of Thyrotropin-releasing hormone receptor (Homo sapiens) (P34981 whole entry, looked up): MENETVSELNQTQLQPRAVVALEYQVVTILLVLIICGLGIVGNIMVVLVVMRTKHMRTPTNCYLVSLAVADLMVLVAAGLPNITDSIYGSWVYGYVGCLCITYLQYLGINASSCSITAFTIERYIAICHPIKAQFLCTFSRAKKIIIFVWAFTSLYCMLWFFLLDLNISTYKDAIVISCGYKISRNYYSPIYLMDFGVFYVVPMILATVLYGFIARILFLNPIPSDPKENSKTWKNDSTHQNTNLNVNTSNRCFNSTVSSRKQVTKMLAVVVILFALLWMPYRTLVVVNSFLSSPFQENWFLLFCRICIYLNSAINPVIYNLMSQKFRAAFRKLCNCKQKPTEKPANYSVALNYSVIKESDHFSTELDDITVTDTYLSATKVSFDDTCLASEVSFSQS
Chain of Thyrotropin receptor (Homo sapiens) (P16473 whole entry, looked up): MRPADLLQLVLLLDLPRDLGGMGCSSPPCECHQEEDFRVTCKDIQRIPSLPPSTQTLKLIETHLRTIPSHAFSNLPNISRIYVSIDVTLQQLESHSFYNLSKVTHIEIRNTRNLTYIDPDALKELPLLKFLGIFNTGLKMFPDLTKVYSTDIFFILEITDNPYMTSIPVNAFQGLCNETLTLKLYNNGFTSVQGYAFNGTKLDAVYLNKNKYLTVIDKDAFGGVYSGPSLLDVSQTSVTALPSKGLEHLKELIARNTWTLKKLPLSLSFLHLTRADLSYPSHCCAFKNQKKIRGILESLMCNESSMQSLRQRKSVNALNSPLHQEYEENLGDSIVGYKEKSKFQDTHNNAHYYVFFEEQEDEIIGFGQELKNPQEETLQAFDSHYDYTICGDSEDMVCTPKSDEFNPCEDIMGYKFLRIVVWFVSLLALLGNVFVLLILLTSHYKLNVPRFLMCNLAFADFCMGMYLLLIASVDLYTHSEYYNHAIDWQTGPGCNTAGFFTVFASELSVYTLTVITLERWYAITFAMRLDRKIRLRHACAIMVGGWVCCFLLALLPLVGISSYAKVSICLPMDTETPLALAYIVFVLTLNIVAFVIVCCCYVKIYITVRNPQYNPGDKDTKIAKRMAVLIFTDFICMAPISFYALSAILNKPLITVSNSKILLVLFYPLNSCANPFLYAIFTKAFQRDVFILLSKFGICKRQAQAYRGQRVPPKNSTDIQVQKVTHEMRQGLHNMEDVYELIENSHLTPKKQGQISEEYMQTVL

C[C@H]1C[C@H]2[C@@H]3CCC4=CC(=O)C=C[C@]4(C)[C@H]3C(=O)C[C@]2(C)[C@@]1(O)C(=O)CO
inactive: Potency [1] | Potency [2] | outcome [3] | outcome [4] | outcome [5] | outcome [6] | Potency [7] | Potency [8] | Potency [9] | Potency [10] | outcome [11] | outcome [12] | outcome [13] | outcome [14] | Potency [15]

C[N+]1(C)[C@@H]2CC(OC(=O)[C@H](CO)c3ccccc3)C[C@H]1[C@@H]1O[C@@H]12 (some centres not stated)
inactive: Potency [1] | Potency [2] | Potency [16] | outcome [3] | outcome [5] | Potency [7] | Potency [8] | Potency [9] | Potency [17] | outcome [12] | outcome [13] | outcome [14] | Potency [15]

O=S(=O)(O)c1cccc2c(S(=O)(=O)O)cccc12
inactive: Potency [1] | Potency [2] | Potency [16] | outcome [3] | outcome [5] | outcome [6] | Potency [7] | Potency [8] | Potency [9] | Potency [17] | outcome [11] | outcome [13] | outcome [14] | Potency [15]

CN(C)CCN(C)CCN(C)C
inactive: Potency [1] | Potency [2] | Potency [16] | outcome [3] | outcome [4] | outcome [5] | Potency [7] | Potency [8] | Potency [9] | Potency [10] | Potency [17] | outcome [11] | outcome [12] | outcome [14]

C[N+]1(CC2COC(c3ccccc3)(c3ccccc3)O2)CCCCC1 (configuration not stated)
inactive: activity change, negative = inhibition [1] -10.9% [at 19 µM] | activity change, negative = cytotoxicity [2] 4% [at 19 µM] | activity change, negative = cytotoxicity [3] 0.56% [at 19 µM] | activity change, negative = cytotoxicity [7] 7.11% [at 19 µM] | activity change, negative = inhibition [9] 3.69% [at 18.9 µM] | activity change, negative = cytotoxicity [17] -1.98% [at 19 µM] | viability change, negative = cytotoxic [11] 7.39% [at 15.8 µM] | activity change, negative = cytotoxicity [12] -19% [at 15.8 µM] | activation [13] 1.32% [at 15.8 µM] | activity, negative = inhibition [14] 1.31% [at 10.5 µM] | activation [15] 10.8% [at 11.8 µM]

O=[N+]([O-])c1ccc(/C=N\O)o1
inactive: Potency [18] | Potency [19] | Potency [2] | Potency [16] | outcome [3] | outcome [5] | outcome [6] | Potency [7] | Potency [8] | Potency [9] | Potency [10] | Potency [17] | outcome [11] | outcome [12] | outcome [13] | outcome [14]

CCOC(=O)COC(=O)c1ccccc1C(=O)OCC
inactive: Potency [18] | Potency [19] | Potency [2] | Potency [16] | outcome [3] | outcome [4] | outcome [5] | outcome [6] | Potency [7] | Potency [8] | Potency [9] | Potency [10] | Potency [17] | outcome [11] | outcome [12] | outcome [14] | Potency [15]

CCC(=O)OCc1ccccc1
inactive: Potency [18] | Potency [19] | Potency [2] | Potency [16] | outcome [3] | outcome [5] | outcome [6] | Potency [7] | Potency [8] | Potency [9] | Potency [10] | Potency [17] | outcome [11] | outcome [12] | outcome [13] | outcome [14] | Potency [15]

CCOc1ccc2nc(S(N)(=O)=O)sc2c1
inactive: Potency [1] | Potency [16] | outcome [3] | Potency [7] | Potency [8] | Potency [17] | outcome [11] | outcome [12] | outcome [14] | Potency [15]
